The full data set covers some 7,900 targets. This sample favours those with a hit. About 0.6% of all pairs of compound and target were hits.
Each target was assayed with CCCS(=O)(=O)Nc1ccc(F)c(C(=O)c2c[nH]c3ncc(Cl)cc23)c1F (assay: log2 fold change, soluble protein after heating vs DMSO (PISA); higher = thermal stabilisation; K562 cells, 10 uM, 30 min; active = over 0.2 and 3.5 SD of the protein, either way, in both replicates (recomputed)).
In short: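 Aliquots of K562 cells (2×10^6 cells/mL) treated with 10 μM compound for 30 min were heated for 3 min over 48°C-58°C. After pooling and extraction in PBS with 0.5% NP-40 at 4°C, soluble protein from a 21,000xg, 90 min spin was quantified by TMTpro 16plex LC-MS/MS with channel sums equalised. Thermal stability is expressed against control samples, from duplicates, as a log2 fold change.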

Chain of UniProt Q96GA3 (Q96GA3 whole entry, looked up): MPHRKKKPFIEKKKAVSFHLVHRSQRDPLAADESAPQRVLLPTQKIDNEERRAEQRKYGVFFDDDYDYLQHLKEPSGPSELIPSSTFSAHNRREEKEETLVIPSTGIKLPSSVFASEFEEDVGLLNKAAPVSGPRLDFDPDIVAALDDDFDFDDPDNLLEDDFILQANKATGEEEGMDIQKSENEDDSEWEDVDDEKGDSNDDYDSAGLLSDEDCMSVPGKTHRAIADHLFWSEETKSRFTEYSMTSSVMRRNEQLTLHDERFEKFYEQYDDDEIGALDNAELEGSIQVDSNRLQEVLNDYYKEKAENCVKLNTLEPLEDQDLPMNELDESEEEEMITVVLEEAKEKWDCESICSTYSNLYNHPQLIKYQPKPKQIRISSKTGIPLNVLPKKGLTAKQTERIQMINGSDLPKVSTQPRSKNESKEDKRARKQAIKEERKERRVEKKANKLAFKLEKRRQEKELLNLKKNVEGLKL
Chain of UniProt Q9Y6R4 (Q9Y6R4 whole entry, looked up): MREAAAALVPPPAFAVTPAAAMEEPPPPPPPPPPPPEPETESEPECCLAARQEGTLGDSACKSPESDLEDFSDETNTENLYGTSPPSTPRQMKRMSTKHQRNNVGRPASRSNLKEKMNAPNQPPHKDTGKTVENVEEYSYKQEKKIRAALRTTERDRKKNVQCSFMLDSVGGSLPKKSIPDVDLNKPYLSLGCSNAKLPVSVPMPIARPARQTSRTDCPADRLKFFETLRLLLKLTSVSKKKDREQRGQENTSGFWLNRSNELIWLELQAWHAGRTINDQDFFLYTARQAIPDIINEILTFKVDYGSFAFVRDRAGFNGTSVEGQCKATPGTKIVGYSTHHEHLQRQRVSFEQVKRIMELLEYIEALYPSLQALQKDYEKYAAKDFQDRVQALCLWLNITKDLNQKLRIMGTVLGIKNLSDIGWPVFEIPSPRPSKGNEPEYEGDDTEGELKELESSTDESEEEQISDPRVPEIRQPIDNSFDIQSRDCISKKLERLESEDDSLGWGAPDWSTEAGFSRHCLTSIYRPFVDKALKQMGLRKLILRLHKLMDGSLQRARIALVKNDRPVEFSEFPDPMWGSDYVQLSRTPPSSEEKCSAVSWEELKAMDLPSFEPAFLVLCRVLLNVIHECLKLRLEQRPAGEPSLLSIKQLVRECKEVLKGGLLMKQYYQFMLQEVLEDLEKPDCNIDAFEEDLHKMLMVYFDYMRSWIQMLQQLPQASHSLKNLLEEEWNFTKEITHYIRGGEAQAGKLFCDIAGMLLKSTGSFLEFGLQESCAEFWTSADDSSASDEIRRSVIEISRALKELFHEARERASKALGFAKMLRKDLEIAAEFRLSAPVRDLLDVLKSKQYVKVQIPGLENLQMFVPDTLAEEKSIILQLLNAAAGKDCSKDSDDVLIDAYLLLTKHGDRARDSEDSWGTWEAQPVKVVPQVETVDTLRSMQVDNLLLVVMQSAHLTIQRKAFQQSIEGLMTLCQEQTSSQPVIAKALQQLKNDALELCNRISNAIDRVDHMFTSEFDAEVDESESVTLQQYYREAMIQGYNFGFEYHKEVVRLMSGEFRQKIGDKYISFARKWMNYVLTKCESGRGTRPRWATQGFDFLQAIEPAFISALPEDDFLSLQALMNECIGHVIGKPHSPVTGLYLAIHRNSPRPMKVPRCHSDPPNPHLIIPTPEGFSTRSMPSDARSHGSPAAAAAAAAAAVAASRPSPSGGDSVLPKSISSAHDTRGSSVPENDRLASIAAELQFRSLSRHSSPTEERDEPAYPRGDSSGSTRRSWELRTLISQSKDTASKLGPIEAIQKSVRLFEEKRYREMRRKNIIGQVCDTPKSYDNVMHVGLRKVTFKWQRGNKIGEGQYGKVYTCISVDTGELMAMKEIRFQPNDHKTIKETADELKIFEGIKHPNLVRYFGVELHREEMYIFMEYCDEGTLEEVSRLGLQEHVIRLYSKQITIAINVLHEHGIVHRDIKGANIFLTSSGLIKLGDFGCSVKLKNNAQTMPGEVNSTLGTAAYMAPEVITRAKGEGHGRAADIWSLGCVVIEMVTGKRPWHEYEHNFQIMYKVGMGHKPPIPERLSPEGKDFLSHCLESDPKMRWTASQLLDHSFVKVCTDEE
Chain of UniProt Q02750 (Q02750 whole entry, looked up): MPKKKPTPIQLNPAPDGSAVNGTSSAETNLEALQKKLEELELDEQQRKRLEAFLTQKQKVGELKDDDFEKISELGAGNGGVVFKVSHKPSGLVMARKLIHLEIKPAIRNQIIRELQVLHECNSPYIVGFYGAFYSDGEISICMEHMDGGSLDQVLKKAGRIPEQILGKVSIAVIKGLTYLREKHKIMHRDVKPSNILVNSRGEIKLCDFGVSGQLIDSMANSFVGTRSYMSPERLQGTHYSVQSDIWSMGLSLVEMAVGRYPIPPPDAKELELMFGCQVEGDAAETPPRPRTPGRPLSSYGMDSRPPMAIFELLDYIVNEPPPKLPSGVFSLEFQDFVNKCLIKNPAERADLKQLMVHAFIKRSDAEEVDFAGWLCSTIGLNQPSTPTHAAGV
Chain of UniProt Q8NC56 (Q8NC56 whole entry, looked up): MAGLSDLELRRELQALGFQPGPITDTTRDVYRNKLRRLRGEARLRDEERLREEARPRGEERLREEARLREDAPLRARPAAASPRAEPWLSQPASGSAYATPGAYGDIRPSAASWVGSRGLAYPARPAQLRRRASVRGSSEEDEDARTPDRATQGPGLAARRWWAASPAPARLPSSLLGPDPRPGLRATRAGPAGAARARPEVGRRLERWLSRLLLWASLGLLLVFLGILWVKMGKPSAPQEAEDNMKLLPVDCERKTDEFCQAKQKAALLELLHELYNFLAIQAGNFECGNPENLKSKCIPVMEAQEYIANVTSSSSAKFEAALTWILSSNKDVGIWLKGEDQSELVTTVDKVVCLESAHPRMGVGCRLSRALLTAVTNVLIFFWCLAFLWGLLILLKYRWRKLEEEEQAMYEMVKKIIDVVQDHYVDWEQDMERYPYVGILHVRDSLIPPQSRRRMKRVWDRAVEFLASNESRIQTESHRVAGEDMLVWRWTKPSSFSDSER
Chain of UniProt Q8NC54 (Q8NC54 whole entry, looked up): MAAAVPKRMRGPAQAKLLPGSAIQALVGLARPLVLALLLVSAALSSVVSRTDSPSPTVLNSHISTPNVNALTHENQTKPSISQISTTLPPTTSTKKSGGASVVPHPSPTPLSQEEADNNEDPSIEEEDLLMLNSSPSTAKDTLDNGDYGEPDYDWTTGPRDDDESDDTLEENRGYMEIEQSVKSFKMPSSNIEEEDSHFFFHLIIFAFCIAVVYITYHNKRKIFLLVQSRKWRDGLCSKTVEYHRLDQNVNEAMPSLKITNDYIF
Chain of UniProt Q9BU23 (Q9BU23 whole entry, looked up): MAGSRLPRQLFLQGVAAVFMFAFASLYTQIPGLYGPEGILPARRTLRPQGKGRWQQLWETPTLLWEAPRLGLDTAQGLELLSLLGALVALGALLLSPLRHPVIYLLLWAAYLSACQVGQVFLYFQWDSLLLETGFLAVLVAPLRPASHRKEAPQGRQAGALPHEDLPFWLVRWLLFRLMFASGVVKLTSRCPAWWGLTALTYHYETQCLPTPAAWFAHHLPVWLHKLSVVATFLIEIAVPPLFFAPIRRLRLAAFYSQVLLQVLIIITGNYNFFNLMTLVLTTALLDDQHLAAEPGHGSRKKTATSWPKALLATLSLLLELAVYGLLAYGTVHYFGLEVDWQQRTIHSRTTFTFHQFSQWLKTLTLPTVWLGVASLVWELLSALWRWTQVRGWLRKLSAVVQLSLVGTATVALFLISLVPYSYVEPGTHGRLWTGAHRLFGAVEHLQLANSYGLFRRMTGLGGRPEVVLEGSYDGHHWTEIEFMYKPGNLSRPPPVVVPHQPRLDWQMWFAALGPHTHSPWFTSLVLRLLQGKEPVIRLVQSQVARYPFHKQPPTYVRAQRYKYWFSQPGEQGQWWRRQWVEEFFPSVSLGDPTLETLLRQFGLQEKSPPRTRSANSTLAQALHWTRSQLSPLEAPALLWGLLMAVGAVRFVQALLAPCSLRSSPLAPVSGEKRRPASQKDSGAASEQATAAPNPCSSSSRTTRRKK
Chain of UniProt P46734 (P46734 whole entry, looked up): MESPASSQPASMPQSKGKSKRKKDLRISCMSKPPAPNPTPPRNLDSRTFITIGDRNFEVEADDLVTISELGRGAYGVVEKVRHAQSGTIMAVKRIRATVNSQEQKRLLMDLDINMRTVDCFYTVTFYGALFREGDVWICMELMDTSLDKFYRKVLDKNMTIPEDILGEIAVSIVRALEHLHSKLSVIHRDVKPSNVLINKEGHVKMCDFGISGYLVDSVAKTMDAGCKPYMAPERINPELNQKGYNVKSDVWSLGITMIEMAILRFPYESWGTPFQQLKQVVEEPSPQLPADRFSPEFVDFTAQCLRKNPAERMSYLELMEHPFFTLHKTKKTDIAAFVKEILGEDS
Chain of UniProt Q8N108 (Q8N108 whole entry, looked up): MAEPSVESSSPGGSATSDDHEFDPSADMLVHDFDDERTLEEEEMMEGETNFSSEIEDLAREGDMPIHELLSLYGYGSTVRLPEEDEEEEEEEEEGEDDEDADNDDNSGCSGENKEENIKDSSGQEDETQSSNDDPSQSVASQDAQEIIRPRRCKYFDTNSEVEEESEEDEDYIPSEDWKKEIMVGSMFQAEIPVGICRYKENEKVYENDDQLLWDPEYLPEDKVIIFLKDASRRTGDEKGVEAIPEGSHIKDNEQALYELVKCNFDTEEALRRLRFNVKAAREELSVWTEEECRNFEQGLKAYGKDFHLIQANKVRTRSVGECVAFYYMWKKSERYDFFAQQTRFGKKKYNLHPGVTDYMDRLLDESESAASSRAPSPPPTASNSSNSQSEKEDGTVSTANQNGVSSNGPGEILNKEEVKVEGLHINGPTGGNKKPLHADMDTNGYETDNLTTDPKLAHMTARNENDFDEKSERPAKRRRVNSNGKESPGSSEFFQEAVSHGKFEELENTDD
Chain of UniProt Q8WV07 (Q8WV07 whole entry, looked up): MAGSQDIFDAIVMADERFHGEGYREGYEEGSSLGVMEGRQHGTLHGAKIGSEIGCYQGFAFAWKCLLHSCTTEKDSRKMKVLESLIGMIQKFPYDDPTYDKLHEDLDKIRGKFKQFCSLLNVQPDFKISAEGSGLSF

log2 fold change, inactive:
MCUR1 (UniProt Q96AQ8) -0.041
ITPRIP (UniProt Q8IWB1) 0.061
MAP2K1 (UniProt Q02750) 0.018
LPGAT1 (UniProt Q92604) 0.086
LMNB1 (UniProt P20700) 0.065
LTV1 (UniProt Q96GA3) -0.008
MAIP1 (UniProt Q8WWC4) 0.057
MIER1 isoform 12 (UniProt Q8N108) 0.008
KCT2 (UniProt Q8NC54) -0.011
KPNA4 (UniProt O00629) 0.038
MAPK12 (UniProt P53778) 0.104
LDLR (UniProt P01130) -0.073
LMF2 (UniProt Q9BU23) -0.022
LTN1 isoform 3 (UniProt O94822) 0.058
LRPPRC (UniProt P42704) 0.264
MAD2L1 (UniProt Q13257) 0.031
LARP4B (UniProt Q92615) 0.022
ILK (UniProt Q13418) -0.005
LTO1 (UniProt Q8WV07) 0.027
KIF3A (UniProt Q9Y496) 0.062
MAP3K20 (UniProt Q9NYL2) -0.163
MAGOHB (UniProt Q96A72) 0.04
MAP3K4 isoform 2 (UniProt Q9Y6R4) -0.001
LIMA1 isoform 4 (UniProt Q9UHB6) 0.011
MAGEC2 (UniProt Q9UBF1) 0.04
MAP2K3 isoform 3 (UniProt P46734) -0.008
MAGEA9 (UniProt P43362) 0.072
ILVBL (UniProt A1L0T0) 0.049
MDN1 (UniProt Q9NU22) 0.074
KIF21A isoform 4 (UniProt Q7Z4S6) 0.014
LNPK (UniProt Q9C0E8) -0.027
LRBA (UniProt P50851) 0.031
LEMD3 (UniProt Q9Y2U8) 0.005
LAMP2 (UniProt P13473) 0.048
KLHDC4 (UniProt Q8TBB5) 0.076
LBR (UniProt Q14739) 0.05
KHDC4 (UniProt Q7Z7F0) 0.017
MAP4K4 isoform 3 (UniProt O95819) 0.028
LEMD2 (UniProt Q8NC56) 0.045
